# Source: PubChem BioAssay
# CCT chaperon mod: High-Throughput Screening for Modulators of Cytosolic Chaperonin Activity. purified chaperonin ATPase assay, HTRF ADP detection, 30 min. activity change, % (concentration not given with the values), hits read low. 360,000 compounds, 0.3% hits. AID 651819, 2012; in the data active = activity change below about -30%
#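 We incubate TRiC, 40 or 20 nM final, with library compounds at 76 uM and 10 uM ATP for 30 min at 37 °C. ADP formed is detected with Transcreener HTRF reagents after 30 min at room temperature.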
# Six1-Eya2 blk: qHTS Assay for Inhibitors of the Six1/Eya2 Interaction; AlphaScreen GST-Six1/His-Eya2 binding, biochemical; stronger effect = lower value; activity change, % (no concentration beside the values); 360,000 compounds, 0.56% hits; AID 651725, 2012
# Target sequence (O00167 whole entry, looked up): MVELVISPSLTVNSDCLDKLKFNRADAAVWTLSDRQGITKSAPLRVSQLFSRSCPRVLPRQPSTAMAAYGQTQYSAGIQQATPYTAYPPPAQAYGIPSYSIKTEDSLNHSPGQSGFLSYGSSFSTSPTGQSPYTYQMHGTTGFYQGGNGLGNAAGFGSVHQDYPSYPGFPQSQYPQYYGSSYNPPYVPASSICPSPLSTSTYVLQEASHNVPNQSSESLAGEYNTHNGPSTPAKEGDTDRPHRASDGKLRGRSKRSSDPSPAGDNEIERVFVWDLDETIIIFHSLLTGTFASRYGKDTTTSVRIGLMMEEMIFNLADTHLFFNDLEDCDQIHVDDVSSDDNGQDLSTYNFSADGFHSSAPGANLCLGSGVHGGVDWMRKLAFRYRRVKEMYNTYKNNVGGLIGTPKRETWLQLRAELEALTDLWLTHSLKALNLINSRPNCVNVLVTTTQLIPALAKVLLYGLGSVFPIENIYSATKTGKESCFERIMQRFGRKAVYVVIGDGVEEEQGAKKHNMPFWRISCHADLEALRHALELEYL
# Target sequence (Q15475 whole entry, looked up): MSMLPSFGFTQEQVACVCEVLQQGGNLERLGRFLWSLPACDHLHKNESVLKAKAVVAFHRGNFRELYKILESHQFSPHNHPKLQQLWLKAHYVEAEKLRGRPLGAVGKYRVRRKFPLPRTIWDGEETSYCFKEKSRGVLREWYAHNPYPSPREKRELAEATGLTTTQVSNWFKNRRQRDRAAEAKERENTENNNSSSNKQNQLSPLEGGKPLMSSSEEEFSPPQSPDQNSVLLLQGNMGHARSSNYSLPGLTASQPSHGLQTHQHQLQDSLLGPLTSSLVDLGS
#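 AlphaScreen luminescence read after one hour at 37 °C in darkness. Pin-transferred compounds met GST-Six1 and His-Eya2 protein (5X stock 250 nM/500 nM) plus glutathione donor and Ni-chelate acceptor beads (5X, 50 ug/mL).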
# pAkt inh: HTS Assay for Inhibitors of Akt Phophorylation: Primary Screen; 360,000 compounds, 0.32% hits; activity change, % for hits at 50 µM; AID 651550, 2012; Neuro2A IGF-stimulated pAkt S473 HTRF, 20 min; stronger effect = lower value; in the data active = activity change below about -80%; inconclusive = mostly about -51% to -80%
#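 Neuro2A cells (4,500/well, DMEM with 0.5% FBS) were treated with compound at a single 50 µM final concentration, stimulated with 6 nM IGF for 20 min at 37 °C, and lysed. Phospho-Akt Ser473 was read by HTRF as 665/615 ratio ×10^4.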
# CtBP-E1A blk: qHTS Assay for Inhibitors of the CtBP/E1A Interaction. CtBP / adenovirus E1A interaction (AlphaScreen). AlphaScreen GST-E1A/His-CtBP binding, 1536-well; stronger effect = lower value. activity change, % (concentration not given with the values). 340,000 compounds, 0.49% hits. AID 651724, 2012
#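 In 5 uL wells, 23 nL compound meets equimolar GST-E1A and His-CtBP (5X stock 125 nM each) for 2 h, 37 °C. Beads (5X, 50 ug/mL) then 1 h, 37 °C, dark.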
# Numbers stand for hits; i = inactive; ? = inconclusive; nt = no result shown. Most compounds without a hit are left out; they make up all but 1.3% or so of the library. Cut-off read from the data, not from the text of the source, unless noted: active = activity change below about -65%; inconclusive = mostly about -30% to -63%; inactive = weaker than that.
SMILES,CCT chaperon mod,Six1-Eya2 blk,pAkt inh,CtBP-E1A blk
O=c1[nH]c(N/N=C\c2ccc3c(c2)OCO3)nc2ccccc12,i,?,i,-68
NS(=O)(=O)c1ccc(N=Nc2c(O)ccc3ccccc23)cc1,i,i,i,i
O=S1(=O)CC(N2CC=CC2)CN1C1CCCCC1 (stereo not given),i,i,i,i
Oc1c(C(c2ccc(Cl)cc2)N2CCCC2)cc(Cl)c2cccnc12 (stereo not given),i,?,i,nt
COC(=O)c1ccc(N2CCc3ccccc32)c([N+](=O)[O-])c1,i,-70.1,i,i
Cc1ccc(S(=O)(=O)N/N=C/c2cc(Br)c(C)o2)cc1,i,i,-95.4%,i
CCOc1ccc(N(CC(=O)NCc2ccco2)C(=O)CCC(=O)Nc2ccccn2)cc1,i,i,i,i
Oc1c(Cl)cc(Cl)cc1/C=N/NC(=S)NC1CC2C=CC1C2 (stereo not given),i,?,i,-82
CC1CCCCC12NC(=O)N(CC(=O)Nc1sc3c(c1C(N)=O)CCC3)C2=O (stereo not given),i,i,-120%,i
CC1(Oc2ccc(Cl)cc2)CCN(Cc2ccc(-c3ccccn3)cc2)C1 (stereo not given),i,i,i,i
O=Nc1c(-c2c(O)[nH]c3cc(Br)ccc23)[nH]c2ccccc12,i,-71,i,?
Nn1c(SCC(=O)NC2CCCc3ccccc32)nnc1-c1cccs1 (stereo not given),i,i,-103.4%,i
O=S(=O)(Nc1cccc(-c2cn3cccnc3n2)c1)c1ccc(-c2ccccc2)cc1,i,?,i,?
Brc1ccccc1/C=N/Nc1ccc2ccccc2n1,i,i,i,i
Cc1ccc(S(=O)(=O)N2CCN(C(=O)CN3CCCCC3)C2)cc1,i,i,-101.1%,i
COc1ccc2[nH]c3c(NCCN(C(C)C)C(C)C)ncnc3c2c1,-52.3,i,i,i
Cn1c(NC(=O)c2ccc(Br)o2)cc(=O)n(C)c1=O,i,i,-116.0%,i
COCCCN1C(=O)C(CC(=O)NC2CCCCC2)CC(C(=O)N(C)C)=C1C (stereo not given),i,i,i,i
CN1CCN(C(c2ccc(C(F)(F)F)cc2)c2ccc3cccnc3c2O)CC1 (stereo not given),i,?,i,-84.1
C/C(=N\Nc1ncc(Cl)cc1Cl)c1ccccn1,i,-86.9,i,-66.2
O=C(N/N=C\c1cccc([N+](=O)[O-])c1O)C1COc2ccccc2O1 (stereo not given),i,-88,i,-96
CC1CCCC(NC(=O)c2cccc(S(=O)(=O)N3CCOCC3)c2)C1C (stereo not given),i,i,i,i
N#Cc1c(SCC(=O)Nc2nncs2)sc2c(O)cc(=O)[nH]c12,i,?,i,-82.4
CCSC1=NC(=O)/C(=C2/C=Cc3ccccc3N2CC)S1,i,-79.1,nt,-74.2
O=C1CSC(=S)N1N=Cc1c(O)ccc2ccccc12,i,-88,i,-89
SMILES,CCT chaperon mod,Six1-Eya2 blk,pAkt inh,CtBP-E1A blk
Cc1ccccc1-n1nc2c(c1NC(=O)c1ccc3c(c1)OCO3)CS(=O)(=O)C2,i,i,i,i
O=C(CSc1nnc(COc2ccc(Br)cc2)o1)NC1CCCCC1,i,i,i,i
CC(C)(C)c1ccc(CSc2ccc(S(=O)(=O)N3CCOCC3)cn2)cc1,i,i,i,i
COc1cc(CC(=O)O)c(C(C)=O)cc1OC,i,i,i,i
O=C(N/N=C/c1ccc(-c2ccc(Cl)c(C(=O)O)c2)o1)c1cc2c(ccc3ccccc32)o1,i,?,i,-85.5
CCOc1ccc2[nH]c(=O)c(CN(CCO)C(=O)c3ccccc3F)cc2c1,i,i,i,i
CCOC(=O)N1CCN(C(=S)NC(=O)C2CCCC2)CC1,-70.6,i,i,i
C=C(C)COc1ccc(C2NC(=O)c3ccccc3O2)cc1OCC (stereo not given),i,i,i,i
COC(=O)[C@]1(Cc2ccccc2)N[C@H](CN(C)C(=O)C2CCCCC2)[C@@H]2C(=O)N(C)C(=O)[C@@H]21,i,i,i,i
CCN(CC)S(=O)(=O)c1ccc(Cl)c(C(=O)NC2CCN(Cc3ccccc3)CC2)c1,i,i,i,i
COc1ccc(C2=Nn3c(nnc3-c3cc(C)[nH]n3)SC2)cc1,i,-77,i,?
COCCNC(=O)/C(C#N)=C/c1c(N2CCN(C)CC2)nc2ccccn2c1=O,i,i,i,nt
Nc1cc2c(cc1Br)-c1c(C(=O)O)cccc1C2O (stereo not given),i,i,i,i
O=C(NCc1ccco1)C1CC2CCC1C2 (stereo not given),i,-70,i,?
Cc1ccc(S(=O)(=O)NCC(c2cccnc2)N2CCc3ccccc32)cc1 (stereo not given),-49.3,i,i,nt
CCOc1ccc2[nH]c(=O)c(CN(Cc3ccccc3)C(=O)N3CCCC3)cc2c1,i,i,-131.5%,i
Cc1n[nH]c(=O)c2c(NC(=O)CSc3nncn3C(C)C)oc(C)c12,i,i,i,i
CC(C)(C)S(=O)N1Cc2cc(C(=O)NCC(F)(F)F)nc(-c3cccc(-c4cccc(F)c4)c3)c2[C@@H]1CCO (stereo not given in full),i,i,i,i
O=C(NCCOC(=O)c1cccs1)c1cccnc1,i,i,i,i
CCc1nnc(NC(=O)c2ccc3ccccc3n2)s1,i,i,i,i
O=C(Nc1nnc(SCc2ccc(F)cc2)s1)c1ccccn1,i,-90.2,i,-95.5
COc1ccc(N(CC(=O)Nc2cc(Cl)ccc2C)S(=O)(=O)c2c(C)n[nH]c2C)cc1,-58.7,?,nt,nt
CC1(C(=O)NC2CCCCC2)CCC(=O)N1Cc1cccnc1 (stereo not given),i,i,i,i
Cc1cccc(N=Nc2ccc(O)c3ncccc23)c1,i,-84.5,i,-79.1
COC(=O)c1[nH]c(C)c(/C(O)=C2\C(=O)C(=O)N(CCN3CCOCC3)C2c2cccs2)c1C (stereo not given),i,i,-96.2%,i
SMILES,CCT chaperon mod,Six1-Eya2 blk,pAkt inh,CtBP-E1A blk
CCOc1ccccc1-c1cc(-c2n[nH]c(=S)n2CC)c2ccccc2n1,i,i,i,i
O=c1oc2c3c4c(cc2c(C(F)(F)F)c1CCN1CCOCC1)CCCN4CCC3,i,i,-109.3%,i
Cn1c(N)c(C(=O)CSc2ncn[nH]2)c(=O)n(C)c1=O,i,i,i,i
CCCn1ncc(CN2CCCC(C(=O)c3cccc(OC(C)C)c3)C2)c1C (stereo not given),i,i,i,nt
CC(/C=N/n1c(-c2ccccn2)n[nH]c1=S)=C\c1ccccc1,i,?,i,?
NC(COCc1ccccc1)c1csc(Nc2cc(NCCCO)ncn2)n1 (stereo not given),i,-86.4,i,-86.0
O=C(O)CCCN1C(=O)/C(=C\c2ccco2)SC1=S,i,?,i,i
COCCN(CCOC)S(=O)(=O)c1ccc(C(=O)NC2CCN(Cc3ccccc3)CC2)cc1,i,i,-113.4%,i
CN(C)c1ccc(C(C(=O)NC2CCCC2)N(Cc2cccnc2)C(=O)c2snc(C(N)=O)c2N)cc1 (stereo not given),i,i,i,i
